An excerpt weighted towards active compounds, which were near 4.6% of everything screened.
D1 antagonist: Antagonist of Human D 1 Dopamine Receptor: qHTS; AID 504652, 2011; HEK293 TREx D1 cells, calcium flux, dopamine EC80; active compounds read low; hit rate 3.2% among 360,000; activity change, negative = inhibition, % at 10 µM; in the data active = activity change below about -30%; note: % is set by controls: 0 for no effect and ±100 for the full control effect
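Tetracycline-induced HEK293 Trex D1 cells, force-coupled to calcium, dye-loaded; compounds added and read 180 s, then EC80 dopamine added and calcium flux tracked kinetically another 180 s.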
TRHR agonist: qHTS for Small Molecule Agonists and Allosteric Enhancers of Human TRH Receptor: Primary Screen for Agonists | TRHR cells, calcium flux fluo-8, FDSS agonist mode | hit rate 0.18% among 360,000 | AID 493084, 2011 | activation, % at 2 µM | Thyrotropin-releasing hormone receptor (Homo sapiens), P34981; note: 0% is about no effect
Target sequence (P34981 whole entry, looked up): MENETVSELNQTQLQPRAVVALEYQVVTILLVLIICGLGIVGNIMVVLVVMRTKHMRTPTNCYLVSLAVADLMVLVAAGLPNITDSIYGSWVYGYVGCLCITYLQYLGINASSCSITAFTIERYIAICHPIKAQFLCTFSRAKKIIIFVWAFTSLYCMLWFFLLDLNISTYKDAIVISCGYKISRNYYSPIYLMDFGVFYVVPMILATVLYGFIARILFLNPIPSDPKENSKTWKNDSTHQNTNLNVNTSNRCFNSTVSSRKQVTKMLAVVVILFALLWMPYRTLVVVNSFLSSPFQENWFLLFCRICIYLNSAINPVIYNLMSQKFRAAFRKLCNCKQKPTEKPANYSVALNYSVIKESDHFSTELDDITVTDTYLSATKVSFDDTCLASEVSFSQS
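Agonist-mode FDSS calcium read (Ex 480/Em 530, 1 s cycles) in 1536-well TRHR cells with fluo-8 dye, after 10-cycle baseline and 23 nL compound addition; TRH at EC20 (10 nM final) added afterwards for the enhancer phase.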
TRHR enhancer: qHTS for Small Molecule Agonists and Allosteric Enhancers of Human TRH Receptor: Primary Screen for Enhancers | enhancement, % at 2 µM | Thyrotropin-releasing hormone receptor (Homo sapiens), P34981 | TRHR cells, fluo-8 calcium fluorescence, EC20 TRH enhancement | hit rate 0.66% among 360,000; in the data active = enhancement above about 30%; note: 0% is about no effect
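Enhancer read-out: after compound pinning and an initial kinetic agonist-mode read, an EC20 of TRH (10 nM final) was injected and fluo-8 calcium signal (Ex 480/Em 530) followed at 1 s/cycle for 100 cycles in TRHR-expressing cells.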
D1 ag: Allosteric Agonists of the Human D1 Dopamine Receptor: qHTS. D(1A) dopamine receptor (Homo sapiens), P21728. activation, % at 2 µM. HEK293 T-REx D1 cells, calcium flux, agonist mode. hit rate 1% among 360,000; note: 0% is about no effect
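Tetracycline-induced HEK293 TREx D1 cells, force-coupled to calcium signalling, were dye-loaded with a no-wash calcium kit. Compound was pin-added after a 10 s baseline. Fluorescence was read kinetically at 1 cycle/s for 180 s, with calcium rises flagged as agonism.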
D1 potentiator: Potentiators of Human D1 Dopamine Receptor: qHTS; D(1A) dopamine receptor (Homo sapiens), P21728; HEK293 TREx D1 cells, calcium flux, dopamine EC20 potentiation; potentiation, % at 10 µM; hit rate 0.036% among 360,000; in the data active = potentiation above about 30%; note: 0% is about no effect
The depositor's hits bear a star; / = no result shown. Cut-off read from the data, not from the text of the source, unless noted: active = activation above about 30%; inactive = the rest.

SMILES	D1 antagonist	TRHR agonist	TRHR enhancer	D1 ag	D1 potentiator
CC(C)C(C(=O)OCC(=O)c1cccc([N+](=O)[O-])c1)N1C(=O)[C@@H]2[C@H]3CC[C@H](C3)[C@@H]2C1=O (stereo partly specified)	-33*	0	-4	2	2
COCCCNC(=O)C1CCN(C(=O)c2ccc(-n3ccc4ccccc43)s2)CC1	-11	0	-4	1	-4
CCOC(=O)C1=C(C)Nc2ccccc2N=C1NC(=O)Cc1ccc(Br)cc1	4	0	-2	-1	1
Cc1ccc2c(c1)Sc1ccccc1CC2=O	-48*	-2	-6	0	-3
CC(=O)Nc1ccc(NC(=O)CCC(=O)OCC(=O)c2cccc([N+](=O)[O-])c2)cc1	-67*	1	1	3	-2
COc1ccc(CCNC(=O)CCc2c(C)c3cc4c(C)coc4c(C)c3oc2=O)cc1OC	-3	-2	2	4	0
O=C(O)CCc1cc(F)c(S(=O)(=O)N2CCN(S(=O)(=O)c3ccc4c(c3)OCCO4)CC2)cc1F	12	-2	10	1	2
CCOc1ccc(CN2CCN(Cc3cc4ccccc4[nH]3)CC2CCO)cc1 (stereo unspecified)	-30*	24	-7	41*	6
COc1ccc(NS(=O)(=O)c2ccc3c(c2)NC(=O)CCS3)c(OC)c1	-22	0	13	10	-5
O=C(C[n+]1cc(-c2ccc(Cl)cc2)n2c1CCC2)Nc1nc(-c2ccccc2)cs1	-61*	0	0	3	-10
CCOc1ccc(NC(=O)c2ccc(F)c(S(=O)(=O)NCc3ccc4c(c3)OCO4)c2)cc1	-34*	-1	0	4	0
Cc1ccc(S(=O)(=O)N(C)C)cc1NC(=O)COC(=O)CC1CCCC1	4	0	13	2	2
CCCCn1cc(S(=O)(=O)c2ccc(Cl)cc2)c(=O)c2cc(F)c(N3CCCC(C)C3)cc21 (stereo unspecified)	5	-1	-17	7	1
CCOc1ccc2nc(NC(=O)C(NS(=O)(=O)c3cccc4nsnc34)C(C)C)sc2c1 (stereo unspecified)	-33*	-1	-5	0	-6
CCN(CC)CCNC(=O)c1ccc(NC(=O)c2ccccc2-c2ccc(C(F)(F)F)cc2)cc1	-19	0	-2	70*	-3
O=c1[nH]c(/C=C/c2ccc(Br)cc2)nc2ccccc12	-5	1	-1	5	-5
Cc1ccc(-c2c(C(=O)N/N=C/c3ccc(OC(C)C)cc3)nnn2-c2nonc2N)cc1	55	4	33*	55*	26
CC(Oc1ccc(Cl)cc1)C(=O)NNC(=S)NC(=O)c1ccco1 (stereo unspecified)	-8	0	-2	44*	-3
Cc1ccc(CC(NC(=O)c2ccccc2)C(=O)NC(CC(C)C)C(=O)O)cc1 (stereo unspecified)	6	0	-7	1	-10
CC(C)Oc1ccc(C(CCNCc2ccc(O)cc2)c2ccccc2)cc1 (stereo unspecified)	7	2	3	39*	-6
Cn1c(=O)c2c(nc(CN3CCN(C(=O)c4ccco4)CC3)n2CCc2ccccc2)n(C)c1=O	-74*	-1	-1	0	2
CCc1cccc(NC(=O)C(CC)n2nc(C)c3sc4ccccc4c3c2=O)c1 (stereo unspecified)	-8	0	0	1	-3
Cc1cc(C)c2c(=O)cc(C(=O)Nc3ccc(S(=O)(=O)Nc4nc(C)cc(C)n4)cc3)oc2c1	-15	-1	3	4	-1
Cc1cccc(C(=O)NC(=S)NNC(=O)Cc2ccccc2)c1	-13	10	1	72*	-1
Cc1cccc2nc(CSc3nc4ccc([N+](=O)[O-])cc4[nH]3)cn12	-37*	-3	4	0	-22
SMILES	D1 antagonist	TRHR agonist	TRHR enhancer	D1 ag	D1 potentiator
CCC(=O)Nc1ccc(N/C(N)=N/c2nc(C)cc(C)n2)cc1	-2	0	0	2	-5
CCCN(CCC)c1ccc(/C=C/c2ccc3cc(OCC)ccc3n2)cc1	-19	35*	-4	33*	-3
O=C(NC[C@@H]1CCCO1)c1cccc2c1C(=O)c1ccc(Cl)cc1S2(=O)=O	/	0	2	-3	0
CCC(=O)NNC(=S)NC(=O)c1ccc(C)cc1	-9	1	1	6	-3
CN(CC/C=C1/c2ccccc2CSc2ccccc21)CCCO	-30	3	-5	31*	-8
O=C(Nc1nc(-c2ccccc2)cs1)c1cccc(S(=O)(=O)N2CCN(Cc3ccccc3)CC2)c1	6	0	37*	6	8
CCN(CC)c1ccc(/C=C(\C#N)c2ccccn2)cc1	-87*	3	0	35*	-2
CCOC(=O)C1CCN(C(=O)c2ccc(N3CCCC3=O)cc2)CC1	5	3	34*	3	-3
CC1(C)CN=c2s/c(=C\c3ccc(Cl)cc3)c(=O)n2C1	8	2	5	33*	-7
COc1ccc(Nc2ccc3c(c2)=NC2(CCCCC2)[N+]=3[O-])cc1	-4	0	-8	1	-4
COc1ccc(N2CCN(C3C(=O)c4ccccc4N3C(C)=O)CC2)cc1 (stereo unspecified)	-21	1	2	3	-5
O=S(=O)(c1ccccc1)N1CCCN(S(=O)(=O)c2ccccc2)CC1	-45*	-1	-2	14	4
Cc1ccc(S(=O)(=O)c2nc(S(=O)(=O)c3ccccc3)sc2NCCCOC(C)C)cc1	4	2	1	4	-1
Oc1ccc(-c2csc(Nc3ccccn3)n2)cc1	-79*	0	-5	2	-20
CCCCC(CC)c1nnc(NC(=O)c2cccs2)s1 (stereo unspecified)	7	-1	2	17	-4
OCCNCC(O)CN1c2ccccc2Sc2ccccc21 (stereo unspecified)	-31*	2	-3	7	-11
COc1ccc(NC(=S)NC(C)Cc2cccs2)cc1 (stereo unspecified)	4	-1	12	2	-1
Cc1ccc(-c2nc(N3CCN(S(=O)(=O)c4ccc(F)cc4)CC3)c3ccc(Cl)cc3n2)cc1	-41*	-1	1	3	1
Cc1oc(-c2ccccc2F)nc1CS(=O)(=O)CC(=O)NCCCN1CCN(C)CC1	15	0	-7	3	-9
CCc1ccc(OCC(=O)Nc2ccc(S(=O)(=O)N3CCOCC3)cc2)cc1	-1	2	-6	44*	-1
CCOc1ccc(Cl)cc1S(=O)(=O)n1nnc2ccccc21	-39*	0	-3	3	-3
Cc1cccc(C(=O)NC2CC3CCC(C2)N3C)c1 (stereo unspecified)	-25	1	-2	3	-4

Screens: PubChem BioAssay, National Center for Advancing Translational Sciences (NCATS)
